D1 agonist: human D1 receptor agonism; P21728; HEK293 T-REx D1 cells, calcium flux, agonist mode; activation, % at 2 µM; hit rate 1% among 360,000; note: 0% is about no effect
Target sequence (P21728 whole entry, looked up): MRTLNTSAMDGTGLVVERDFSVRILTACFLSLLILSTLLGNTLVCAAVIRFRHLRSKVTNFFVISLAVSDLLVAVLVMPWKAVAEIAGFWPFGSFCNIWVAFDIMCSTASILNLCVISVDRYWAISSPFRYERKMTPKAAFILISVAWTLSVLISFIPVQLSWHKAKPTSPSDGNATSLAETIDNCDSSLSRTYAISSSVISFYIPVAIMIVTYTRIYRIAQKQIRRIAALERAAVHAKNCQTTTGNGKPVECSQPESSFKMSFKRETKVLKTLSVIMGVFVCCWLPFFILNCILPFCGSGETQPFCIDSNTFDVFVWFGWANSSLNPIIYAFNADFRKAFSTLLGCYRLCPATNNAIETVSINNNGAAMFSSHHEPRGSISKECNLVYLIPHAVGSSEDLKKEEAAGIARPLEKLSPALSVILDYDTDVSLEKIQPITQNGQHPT
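Agonism was scored from calcium flux recorded over 180 s (1 read/s) after pintool compound addition, following a 10-cycle baseline. Cells were inducible force-coupled HEK293 TREx D1, plated overnight at 30 C and loaded with no-wash calcium dye.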
TRHR PAM: allosterically enhances the human TRH receptor | P34981 | TRHR cells, fluo-8 calcium fluorescence, EC20 TRH enhancement | enhancement, % at 2 µM | hit rate 0.66% among 360,000; in the data active = enhancement above about 30%; note: 0% is about no effect
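TRHR-expressing cells loaded with fluo-8 calcium dye were read kinetically (ex 480/em 530) during compound addition, then stimulated with an EC20 of TRH (10 nM final). Enhancement of the Gq-mediated intracellular calcium response was scored.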
Glioma ERSR ind: inducers of ER stress response in human glioma cells. U87-MG GRP78 promoter luciferase reporter, 16 h. Potency, µM, for inactives: top-dose activation, usual class: activators. hit rate 0.02% among 420,000. AID 602332; active = well fitted activation curve with a large enough effect; note: potency is the fitted concentration of half-maximal effect; series mostly up to about 76 µM; % of control where 0% means no effect; nearly all actives have a fitted effect of over 35% in size
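ERSR induction read as luciferase luminescence (Bright-Glo, 10 min at room temperature) in stably transfected human U87-MG glioma cells exposed to compounds for 16 h, using GRP78 as sensor.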
TRHR ag: agonists of human TRH receptor. P34981. TRHR cells, calcium flux fluo-8, FDSS agonist mode. activation, % at 2 µM. hit rate 0.18% among 360,000. AID 493084; note: 0% is about no effect
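Steps: seed TRHR cells overnight; add fluo-8 no-wash Ca dye, RT 30 min–1.5 h; record 10 s baseline; pin-transfer compounds; monitor fluorescence 1 cycle/s for the agonist window. Calcium increases flag candidate agonists.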
D1 potentiator: human D1 dopamine receptor positive modulation; P21728; HEK293 TREx D1 cells, calcium flux, dopamine EC20 potentiation; potentiation, % at 10 µM; hit rate 0.036% among 360,000; AID 504651; in the data active = potentiation above about 30%; note: 0% is about no effect
D1 antag: human D1 dopamine receptor antagonism. P21728. AID 504652. activity change, negative = inhibition, % at 10 µM. hit rate 3.2% among 360,000. HEK293 TREx D1 cells, calcium flux, dopamine EC80; hits give low values; in the data active = activity change below about -30%; note: % is set by controls: 0 for no effect and ±100 for the full control effect
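After overnight tetracycline induction at 30 C, force-coupled D1 HEK293 cells took up a no-wash calcium dye at room temperature. Compounds were added and monitored 180 s, and the response to EC80 dopamine was then recorded.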
Active calls of the source: *; x = not tested or not shown. An excerpt weighted towards active compounds, which were near 4% of everything screened. Cut-off read from the data, not from the text of the source, unless noted: active = activation above about 30%; inactive = the rest.

SMILES	D1 agonist	TRHR PAM	Glioma ERSR ind	TRHR ag	D1 potentiator	D1 antag
COCCn1c(SC(C)C(=O)NCC2CCCO2)nc2scc(-c3ccc(F)cc3)c2c1=O (configuration not stated)	1	-5	0%	0	-9	-42*
CC(=O)N1CCc2nc3sc(C(=O)c4ccc(F)cc4)c(N)c3c(C(F)(F)F)c2C1	61*	-3	-2%	37*	1	7
CN(C)CC(CCC(CN(C)C)C(=O)c1ccccc1)C(=O)c1ccccc1 (configuration not stated)	3	2	-13%	1	0	6
CCOC(=O)Cn1nc(C)n(-c2ccc(Cl)cc2)c1=O	1	0	-4%	0	1	x
COc1ccc(COC(=O)c2ccc(Cl)c(S(=O)(=O)N3CC(C)OC(C)C3)c2)cc1 (configuration not stated)	13	-3	-3%	1	0	1
CC(C)n1cc(CN2CCC(C(=O)Nc3cccc(-c4cccc(Cl)c4)c3)CC2)cn1	41*	4	-7%	2	-4	-21
CCOC(=O)C1CCCN(Cc2c(Cl)cccc2Cl)C1 (configuration not stated)	2	-2	-5%	-1	-7	-36*
Cc1ccc(NC(=O)Nc2cccs2)c(C)c1	11	-2	4%	0	1	-41*
Cc1cc(CNCc2c(C(=O)N3CCCCCCC3)nc3ccc(Cl)cn23)nn1C	3	-3	-2%	0	-3	5
S=c1[nH]nc(CCc2ccccc2)n1-c1ccc(Cl)cc1	4	1	0%	-1	4	-5
O=C1C2C(c3ccccc3)C=CC(c3ccccc3)C2C(=O)N1C1CCCCC1 (configuration not stated)	3	35*	-3%	0	1	9
Cc1ccc(-c2nn(-c3cc(Cl)ccc3[N+](=O)[O-])c(=O)c3ccccc23)cc1C	0	-11	-3%	0	1	-49*
Nc1nc2nc(-c3ccccc3)cc(C(F)(F)F)c2s1	-1	-8	6%	1	11	20
CC(C)c1ccccc1Oc1c(C(F)(F)F)oc2c(CN3CCN(C)CC3)c(O)ccc2c1=O	13	7	-3%	0	-1	-33*
COc1ccc2nc(N=Nc3ccc(O)c4ccccc34)sc2c1	1	-3	-6%	0	-8	7
CCCCCn1c(C(C)NC(=O)CCC)nc2ccccc21 (configuration not stated)	0	0	4%	-1	-5	-30*
CN(C(=O)COC(=O)CSc1ccc([N+](=O)[O-])cc1)c1ccccc1	12	0	0%	0	x	-47*
COc1ccc(CNC(=O)C(C)n2c(=O)cc(C)c3c(C)nn(-c4ccccc4)c32)cc1 (configuration not stated)	-1	0	-4%	0	-6	-54*
COc1ccc(C(C)NC(=O)C2CCCC2)cc1OC (configuration not stated)	8	7	-2%	0	5	-48*
O=C1C=C(c2ccc(-c3ccccc3)cc2)C[C@@H](c2ccc(Cl)cc2)C1	2	-1	-4%	1	-13	-36*
O=C(Nc1ccc(NC(=O)c2ccco2)cc1)c1cnccn1	-1	-2	-1%	1	-3	-9
Cc1cc(C)n(-c2ncnc3c2oc2ccccc23)n1	-1	-1	1%	-1	3	-3
CC(=O)c1ccc(N2CCN(S(=O)(=O)c3c(C)[nH]c(C)c3C(=O)N3CCCC3)CC2)cc1	2	6	0%	0	1	-2
Cc1sc2ncn(CC(=O)Nc3ccc(C(C)C)cc3)c(=O)c2c1S(=O)(=O)N1CCN(c2ncccn2)CC1	1	5	0%	2	0	-61*
Cc1c(Br)cc(F)c([S+](=O)([O-])N2CCN([S+](=O)([O-])c3ccc4c(c3)OCCO4)CC2)c1F	1	-2	x	1	3	-29
SMILES	D1 agonist	TRHR PAM	Glioma ERSR ind	TRHR ag	D1 potentiator	D1 antag
OC(CN1CCC(Cc2ccccc2)CC1)C(F)(F)F (configuration not stated)	3	-3	-2%	1	-8	1
COc1ccc(-c2cc(C(F)(F)F)c3c(N)c(C(=O)NCCSC)sc3n2)cc1	31*	-2	-5%	23	5	3
COc1cn(-c2ccccc2)nc1C(=O)Nc1ccc(C)cc1	34*	-5	6%	-1	-2	-1
COc1cc(C2c3c(n[nH]c3C)C(=O)N2c2ccc(C)cc2)ccc1O (configuration not stated)	0	6	-6%	0	-2	2
O=C(O)c1cc(-c2ccccc2Cl)n[nH]1	1	6	-2%	1	0	2
CCOc1cc(/C=N/n2cnnc2)cc(Br)c1O	1	8	-1%	0	-3	-92*
NC(=O)c1ncn([C@@H]2O[C@H](CNCc3c(OCc4ccccc4F)ccc4ccccc34)[C@@H](O)[C@H]2O)n1	x	x	-1%	x	x	x
O=C(CCCn1c(=O)[nH]c2ccccc2c1=O)N1CCN(c2ccccc2)CC1	-1	5	-4%	0	-6	-37*
CC(C)Cc1nnc(NS(=O)(=O)c2ccc([N+](=O)[O-])cc2)s1	0	4	-8%	0	-26	0
CC1CCCC(NC(=O)CN2CCN(S(=O)(=O)c3cccs3)CC2)C1C (configuration not stated)	2	-8	-2%	0	-11	-42*
CCOC(=O)C/C(C)=N\Nc1nc(-c2ccccc2)cs1	1	4	5%	0	-1	-1
Cc1nnc(SCC(=O)Nc2nccs2)s1	-2	-1	-4%	0	-6	6
Cc1ccc(N2C(=O)CSC23C(=O)N(CC(=O)Nc2ccc(C(C)C)cc2)c2ccccc23)cc1C (configuration not stated)	2	5	-1%	1	-2	11
Cc1ccc(C(=O)OCC(=O)N(C)c2ccccc2)cc1C	7	5	6%	1	0	0
Cc1n[nH]c(=O)nc1NC1CCCCC1	0	-4	-2%	0	2	-44*
N/C(=N\OC(=O)c1ccc(Cl)c(Cl)c1)c1cccc(CSc2ccccn2)c1	9	-2	-2%	1	-2	4
CCCn1c(=N)n(CC(=O)OCC)c2ccccc21	3	18	-2%	0	-11	-2
Cc1cc(C)c(S(=O)(=O)Nc2nnc(C)s2)c(C)c1	3	10	-2%	0	-2	-34*
Cc1ccc2c(c1)N(Cc1ccncc1)C(=O)C(C)O2 (configuration not stated)	2	0	-1%	0	-10	-34*
COc1ccc(Nc2cc(C)c3c(O)cccc3n2)cc1	8	-8	0%	1	-16	-33*
COc1ccc(Cl)cc1NC(=O)CSc1nnc(CNC(=O)c2ccco2)o1	-1	-4	-1%	0	0	4
FC(F)(F)c1cccc(Nc2nc3nonc3nc2Nc2ccc(Cl)cc2)c1	51*	-9	x	6	-5	-48*
COc1ccccc1CCC(=O)OC(C)C(=O)Nc1c(C)n(C)n(-c2ccccc2)c1=O (configuration not stated)	1	9	-2%	-1	3	-5

Assay outcomes: PubChem BioAssay, National Center for Advancing Translational Sciences (NCATS)
